# Source: paper PMC7862700, “An all-to-all approach to the identification of sequence-specific readers for epigenetic DNA modifications on cytosine”
# Assays:
# Assay in all cases: DAPPL (digital affinity profiling via proximity ligation, sequencing); 10 mM Tris-HCl pH 7.5, 50 mM NaCl, 1 mM DTT, 4% glycerol, room temperature, 30 min; GST-TFs on glutathione beads, 16-mer random dsDNA library, 0.1% formaldehyde crosslink after washing; high values mean tight binding
# [1] = molecular target: T1, FLI1 (Homo sapiens, UniProt Q01543 1-452); conditions: protein: recombinant; tags: N-terminal GST; dsDNA, one strand shown
# T1 sequence: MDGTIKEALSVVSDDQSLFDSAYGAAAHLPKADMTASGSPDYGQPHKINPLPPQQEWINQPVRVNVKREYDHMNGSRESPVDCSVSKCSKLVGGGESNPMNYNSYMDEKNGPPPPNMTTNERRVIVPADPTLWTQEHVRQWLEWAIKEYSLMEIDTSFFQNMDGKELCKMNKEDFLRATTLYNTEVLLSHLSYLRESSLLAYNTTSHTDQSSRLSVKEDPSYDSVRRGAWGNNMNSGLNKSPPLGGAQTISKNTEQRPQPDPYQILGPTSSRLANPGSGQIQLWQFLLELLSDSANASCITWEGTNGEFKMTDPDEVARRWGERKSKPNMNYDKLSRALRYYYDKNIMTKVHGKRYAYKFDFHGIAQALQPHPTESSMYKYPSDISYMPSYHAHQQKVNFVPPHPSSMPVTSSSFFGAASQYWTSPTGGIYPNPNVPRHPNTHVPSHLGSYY
# In short: (§1)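 Binding signal is each hexamer's read frequency for a factor divided by its frequency in the tag-only sample. The factors were GST-fused human transcription factors from yeast, captured on glutathione beads, DNA-barcoded and pooled with that sample. Pools were incubated with 200 nmole of a random double-stranded 16-mer DNA library in Tris/NaCl/DTT/glycerol buffer at room temperature for 30 min, then washed, crosslinked with 0.1% formaldehyde, proximity-ligated with BsaI/T4 ligase (1 h, 37 °C), PCR-amplified and sequenced on an Illumina NextSeq500.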
# [2] = molecular target: T2, ELK1 (Homo sapiens, UniProt P19419 1-428); conditions: protein: recombinant; tags: N-terminal GST; dsDNA, one strand shown
# T2 sequence: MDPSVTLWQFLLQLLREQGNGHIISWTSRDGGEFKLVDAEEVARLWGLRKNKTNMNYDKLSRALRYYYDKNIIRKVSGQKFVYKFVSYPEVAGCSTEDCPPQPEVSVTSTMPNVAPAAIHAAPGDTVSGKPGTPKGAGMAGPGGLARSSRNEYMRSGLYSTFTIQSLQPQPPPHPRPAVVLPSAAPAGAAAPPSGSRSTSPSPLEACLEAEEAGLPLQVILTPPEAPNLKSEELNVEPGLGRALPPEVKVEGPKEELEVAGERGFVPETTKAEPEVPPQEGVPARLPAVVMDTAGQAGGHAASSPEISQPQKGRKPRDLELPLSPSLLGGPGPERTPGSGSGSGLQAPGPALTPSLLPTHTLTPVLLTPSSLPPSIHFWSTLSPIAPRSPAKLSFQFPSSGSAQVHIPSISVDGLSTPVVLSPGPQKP
# In short: as §1
# [3] = molecular target: T3, GABPA (Homo sapiens, UniProt Q06546 1-454); conditions: protein: recombinant; tags: N-terminal GST; dsDNA, one strand shown
# T3 sequence: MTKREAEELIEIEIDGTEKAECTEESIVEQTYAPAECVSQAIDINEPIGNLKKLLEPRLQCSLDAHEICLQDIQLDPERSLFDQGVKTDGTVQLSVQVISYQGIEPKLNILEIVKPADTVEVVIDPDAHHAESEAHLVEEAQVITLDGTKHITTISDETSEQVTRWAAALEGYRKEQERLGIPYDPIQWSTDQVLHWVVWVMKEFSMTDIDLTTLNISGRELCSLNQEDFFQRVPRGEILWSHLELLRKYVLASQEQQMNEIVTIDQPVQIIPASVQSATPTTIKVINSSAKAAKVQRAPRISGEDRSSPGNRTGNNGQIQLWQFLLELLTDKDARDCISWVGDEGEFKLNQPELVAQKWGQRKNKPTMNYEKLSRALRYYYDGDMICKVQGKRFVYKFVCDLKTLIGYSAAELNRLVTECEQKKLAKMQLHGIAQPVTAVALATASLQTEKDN
# In short: as §1
# [4] = molecular target: T4, ERG (Homo sapiens, UniProt P11308 1-479); conditions: protein: recombinant; tags: N-terminal GST; dsDNA, one strand shown
# T4 sequence: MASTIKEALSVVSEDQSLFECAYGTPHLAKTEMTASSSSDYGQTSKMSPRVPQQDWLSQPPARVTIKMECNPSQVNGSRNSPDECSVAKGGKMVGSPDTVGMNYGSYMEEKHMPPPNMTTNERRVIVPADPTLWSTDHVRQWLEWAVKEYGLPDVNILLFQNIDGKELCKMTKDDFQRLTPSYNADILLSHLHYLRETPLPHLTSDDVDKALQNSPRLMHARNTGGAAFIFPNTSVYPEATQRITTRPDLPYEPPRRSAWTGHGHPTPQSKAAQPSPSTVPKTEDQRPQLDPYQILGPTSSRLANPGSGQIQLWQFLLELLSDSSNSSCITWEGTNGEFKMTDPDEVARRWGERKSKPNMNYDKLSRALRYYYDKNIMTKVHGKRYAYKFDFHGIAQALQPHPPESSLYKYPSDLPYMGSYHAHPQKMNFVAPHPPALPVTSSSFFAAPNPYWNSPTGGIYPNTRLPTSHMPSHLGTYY
# In short: as §1
# [5] = molecular target: ELF1 (Homo sapiens, UniProt P32519 1-619); conditions: protein: recombinant; tags: N-terminal GST; dsDNA, one strand shown
# In short: as §1
# [6] = molecular target: T5, EHF (Homo sapiens, UniProt Q9NZC4 1-300); conditions: protein: recombinant; tags: N-terminal GST; dsDNA, one strand shown
# T5 sequence: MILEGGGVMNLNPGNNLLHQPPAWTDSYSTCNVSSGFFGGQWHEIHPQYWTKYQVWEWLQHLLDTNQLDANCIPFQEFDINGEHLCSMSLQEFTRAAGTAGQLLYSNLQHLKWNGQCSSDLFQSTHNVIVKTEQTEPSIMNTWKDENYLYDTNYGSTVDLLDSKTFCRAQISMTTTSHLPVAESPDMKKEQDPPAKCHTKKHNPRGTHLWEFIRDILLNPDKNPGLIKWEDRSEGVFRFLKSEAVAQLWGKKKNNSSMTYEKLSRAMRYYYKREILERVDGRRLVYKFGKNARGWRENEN
# In short: as §1
# [7] = molecular target: SPI1 (Homo sapiens, UniProt P17947 1-270); conditions: protein: recombinant; tags: N-terminal GST; dsDNA, one strand shown
# In short: as §1
# [8] = molecular target: SPIB (Homo sapiens, UniProt Q01892 1-262); conditions: protein: recombinant; tags: N-terminal GST; dsDNA, one strand shown
# In short: as §1
# [9] = molecular target: T6, ELK3 (Homo sapiens, UniProt P41970 1-407); conditions: protein: recombinant; tags: N-terminal GST; dsDNA, one strand shown
# T6 sequence: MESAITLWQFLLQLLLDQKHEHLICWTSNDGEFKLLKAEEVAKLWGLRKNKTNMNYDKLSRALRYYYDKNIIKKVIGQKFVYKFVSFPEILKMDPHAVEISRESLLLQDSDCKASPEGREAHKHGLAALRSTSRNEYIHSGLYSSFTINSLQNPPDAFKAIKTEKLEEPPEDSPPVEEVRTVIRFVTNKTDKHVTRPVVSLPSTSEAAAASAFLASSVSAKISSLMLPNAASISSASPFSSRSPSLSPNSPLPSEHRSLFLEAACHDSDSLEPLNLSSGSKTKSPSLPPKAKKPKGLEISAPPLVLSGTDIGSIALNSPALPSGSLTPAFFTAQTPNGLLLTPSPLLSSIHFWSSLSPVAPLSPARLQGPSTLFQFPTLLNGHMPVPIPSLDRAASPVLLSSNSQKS
# In short: as §1
# [10] = molecular target: T7, FEV (Homo sapiens, UniProt Q99581 1-238); conditions: protein: recombinant; tags: N-terminal GST; dsDNA, one strand shown
# T7 sequence: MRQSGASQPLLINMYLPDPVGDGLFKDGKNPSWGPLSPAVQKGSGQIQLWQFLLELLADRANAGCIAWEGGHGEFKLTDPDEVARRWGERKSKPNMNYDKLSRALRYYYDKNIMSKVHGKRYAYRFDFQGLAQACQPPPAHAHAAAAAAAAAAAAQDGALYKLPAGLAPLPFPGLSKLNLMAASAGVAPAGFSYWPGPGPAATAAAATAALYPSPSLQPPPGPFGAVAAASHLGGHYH
# In short: as §1
# [11] = molecular target: ETV5 (Homo sapiens, UniProt P41161 1-510); conditions: protein: recombinant; tags: N-terminal GST; dsDNA, one strand shown
# In short: as §1
# [12] = molecular target: HSF1 (Homo sapiens, UniProt Q00613 1-529); conditions: protein: recombinant; tags: N-terminal GST; chain copies: 3; dsDNA, one strand shown
# In short: as §1
# [13] = molecular target: T8, SPIC (Homo sapiens, UniProt Q8N5J4 1-248); conditions: protein: recombinant; tags: N-terminal GST; dsDNA, one strand shown
# T8 sequence: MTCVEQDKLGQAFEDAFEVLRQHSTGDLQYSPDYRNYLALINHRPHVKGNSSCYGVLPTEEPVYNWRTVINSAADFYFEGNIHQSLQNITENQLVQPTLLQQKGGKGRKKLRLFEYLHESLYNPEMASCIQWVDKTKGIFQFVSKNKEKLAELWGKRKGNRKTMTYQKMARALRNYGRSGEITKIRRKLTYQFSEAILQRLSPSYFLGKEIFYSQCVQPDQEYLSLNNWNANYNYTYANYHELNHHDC
# In short: as §1
# [14] = molecular target: ELF4 (Homo sapiens, UniProt Q99607 1-663); conditions: protein: recombinant; tags: N-terminal GST; dsDNA, one strand shown
# In short: as §1
# [15] = molecular target: T9, ELK4 (Homo sapiens, UniProt P28324-2 1-405); conditions: protein: recombinant; tags: N-terminal GST; dsDNA, one strand shown
# T9 sequence: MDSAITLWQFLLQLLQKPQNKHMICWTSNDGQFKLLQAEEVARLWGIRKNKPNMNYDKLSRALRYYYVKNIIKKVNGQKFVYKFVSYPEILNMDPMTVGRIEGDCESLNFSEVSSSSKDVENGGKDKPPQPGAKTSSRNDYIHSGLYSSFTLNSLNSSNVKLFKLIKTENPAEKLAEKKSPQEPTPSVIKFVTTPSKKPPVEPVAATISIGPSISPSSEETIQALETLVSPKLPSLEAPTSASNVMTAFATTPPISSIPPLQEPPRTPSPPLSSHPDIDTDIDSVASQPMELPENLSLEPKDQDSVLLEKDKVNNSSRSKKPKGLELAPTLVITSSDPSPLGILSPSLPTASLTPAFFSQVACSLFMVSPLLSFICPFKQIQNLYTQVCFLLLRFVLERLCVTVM
# In short: as §1
# [16] = molecular target: T10, ETV2 (Homo sapiens, UniProt O00321 1-342); conditions: protein: recombinant; tags: N-terminal GST; dsDNA, one strand shown
# T10 sequence: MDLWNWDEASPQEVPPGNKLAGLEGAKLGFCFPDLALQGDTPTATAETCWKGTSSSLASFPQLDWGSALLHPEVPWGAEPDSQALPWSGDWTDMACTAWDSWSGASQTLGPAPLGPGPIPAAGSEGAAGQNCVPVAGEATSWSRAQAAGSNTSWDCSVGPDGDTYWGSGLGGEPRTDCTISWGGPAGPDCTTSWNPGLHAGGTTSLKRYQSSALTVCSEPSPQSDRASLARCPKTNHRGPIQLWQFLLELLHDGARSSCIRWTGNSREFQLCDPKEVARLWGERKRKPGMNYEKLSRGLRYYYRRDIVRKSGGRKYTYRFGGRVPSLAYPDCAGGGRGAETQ
# In short: as §1
# [17] = molecular target: T11, ELF3 (Homo sapiens, UniProt P78545 1-371); conditions: protein: recombinant; tags: N-terminal GST; dsDNA, one strand shown
# T11 sequence: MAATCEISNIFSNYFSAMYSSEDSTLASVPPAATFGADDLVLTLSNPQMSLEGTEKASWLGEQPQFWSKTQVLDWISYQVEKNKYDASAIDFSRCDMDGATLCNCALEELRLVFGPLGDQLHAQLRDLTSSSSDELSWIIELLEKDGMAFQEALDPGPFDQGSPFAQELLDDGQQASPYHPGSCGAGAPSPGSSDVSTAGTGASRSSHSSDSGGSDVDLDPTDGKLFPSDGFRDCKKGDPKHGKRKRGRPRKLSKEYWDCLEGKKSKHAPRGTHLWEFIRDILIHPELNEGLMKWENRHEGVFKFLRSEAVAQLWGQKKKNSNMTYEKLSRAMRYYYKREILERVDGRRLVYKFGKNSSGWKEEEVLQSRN
# In short: as §1
# [18] = molecular target: CRX (Homo sapiens, UniProt O43186 1-299); conditions: protein: recombinant; tags: N-terminal GST; dsDNA, one strand shown
# In short: as §1
# [19] = molecular target: ETV1 (Homo sapiens, UniProt P50549 1-477); conditions: protein: recombinant; tags: N-terminal GST; dsDNA, one strand shown
# In short: as §1
# ETV1, sequence (P50549 whole entry): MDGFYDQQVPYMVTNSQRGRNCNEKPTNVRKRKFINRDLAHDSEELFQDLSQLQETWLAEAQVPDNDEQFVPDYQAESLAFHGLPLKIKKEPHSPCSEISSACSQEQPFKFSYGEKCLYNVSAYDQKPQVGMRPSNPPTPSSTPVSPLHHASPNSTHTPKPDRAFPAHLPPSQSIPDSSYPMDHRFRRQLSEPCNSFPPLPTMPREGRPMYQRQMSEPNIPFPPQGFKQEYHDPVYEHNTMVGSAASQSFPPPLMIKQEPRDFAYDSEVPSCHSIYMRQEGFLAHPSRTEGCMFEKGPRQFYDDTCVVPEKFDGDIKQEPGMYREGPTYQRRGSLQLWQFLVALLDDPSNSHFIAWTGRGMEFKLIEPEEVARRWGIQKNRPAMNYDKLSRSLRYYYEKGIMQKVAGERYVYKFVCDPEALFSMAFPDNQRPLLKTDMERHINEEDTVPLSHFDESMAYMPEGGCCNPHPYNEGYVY
# HSF1, sequence (Q00613 whole entry): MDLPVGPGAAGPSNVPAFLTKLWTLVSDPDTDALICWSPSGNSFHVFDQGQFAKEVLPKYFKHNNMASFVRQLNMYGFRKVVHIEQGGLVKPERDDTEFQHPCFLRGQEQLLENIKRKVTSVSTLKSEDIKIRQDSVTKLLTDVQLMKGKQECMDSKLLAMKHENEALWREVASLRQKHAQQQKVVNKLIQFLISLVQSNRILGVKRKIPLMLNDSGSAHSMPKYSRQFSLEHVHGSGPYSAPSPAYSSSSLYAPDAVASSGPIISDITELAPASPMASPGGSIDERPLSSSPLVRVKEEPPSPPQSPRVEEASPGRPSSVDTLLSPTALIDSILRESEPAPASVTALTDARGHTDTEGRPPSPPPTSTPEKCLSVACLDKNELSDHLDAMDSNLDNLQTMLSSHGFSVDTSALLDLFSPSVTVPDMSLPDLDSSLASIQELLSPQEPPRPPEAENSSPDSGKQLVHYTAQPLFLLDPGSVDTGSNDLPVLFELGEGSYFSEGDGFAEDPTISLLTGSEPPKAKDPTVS
# ELF1, sequence (P32519 whole entry): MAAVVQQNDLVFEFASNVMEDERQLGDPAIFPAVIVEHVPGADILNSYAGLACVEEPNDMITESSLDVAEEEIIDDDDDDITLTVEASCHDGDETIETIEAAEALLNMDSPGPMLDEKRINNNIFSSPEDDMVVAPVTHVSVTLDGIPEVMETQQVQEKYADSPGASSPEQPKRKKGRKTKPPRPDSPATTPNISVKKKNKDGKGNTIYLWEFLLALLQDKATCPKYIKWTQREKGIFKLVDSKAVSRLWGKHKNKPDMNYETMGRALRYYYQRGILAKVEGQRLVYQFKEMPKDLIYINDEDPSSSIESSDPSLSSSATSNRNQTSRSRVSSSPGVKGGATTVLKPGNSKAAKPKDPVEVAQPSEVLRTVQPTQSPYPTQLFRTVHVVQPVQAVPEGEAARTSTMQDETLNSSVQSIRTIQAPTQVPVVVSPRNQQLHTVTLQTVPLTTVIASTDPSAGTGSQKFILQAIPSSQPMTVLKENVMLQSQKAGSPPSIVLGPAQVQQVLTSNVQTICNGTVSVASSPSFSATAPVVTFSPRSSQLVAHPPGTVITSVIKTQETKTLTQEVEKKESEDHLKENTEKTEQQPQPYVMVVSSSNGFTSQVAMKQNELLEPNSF
# ELF4, sequence (Q99607 whole entry): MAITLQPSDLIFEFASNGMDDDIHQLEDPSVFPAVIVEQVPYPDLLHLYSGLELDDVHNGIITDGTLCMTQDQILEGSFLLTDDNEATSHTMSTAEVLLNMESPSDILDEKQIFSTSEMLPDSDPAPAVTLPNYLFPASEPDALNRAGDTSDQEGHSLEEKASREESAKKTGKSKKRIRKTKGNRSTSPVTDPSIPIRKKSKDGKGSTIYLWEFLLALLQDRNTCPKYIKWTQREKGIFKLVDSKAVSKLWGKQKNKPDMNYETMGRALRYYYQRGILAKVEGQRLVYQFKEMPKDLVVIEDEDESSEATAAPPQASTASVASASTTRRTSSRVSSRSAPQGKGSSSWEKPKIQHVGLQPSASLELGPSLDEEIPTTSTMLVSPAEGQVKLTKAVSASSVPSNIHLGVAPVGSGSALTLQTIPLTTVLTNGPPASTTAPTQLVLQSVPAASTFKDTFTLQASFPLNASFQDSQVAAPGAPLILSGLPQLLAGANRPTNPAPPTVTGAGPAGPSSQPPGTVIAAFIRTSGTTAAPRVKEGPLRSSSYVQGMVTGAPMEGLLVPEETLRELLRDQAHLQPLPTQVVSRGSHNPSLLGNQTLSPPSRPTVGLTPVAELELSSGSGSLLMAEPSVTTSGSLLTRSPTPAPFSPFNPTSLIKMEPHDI
# SPIB, sequence (Q01892 whole entry): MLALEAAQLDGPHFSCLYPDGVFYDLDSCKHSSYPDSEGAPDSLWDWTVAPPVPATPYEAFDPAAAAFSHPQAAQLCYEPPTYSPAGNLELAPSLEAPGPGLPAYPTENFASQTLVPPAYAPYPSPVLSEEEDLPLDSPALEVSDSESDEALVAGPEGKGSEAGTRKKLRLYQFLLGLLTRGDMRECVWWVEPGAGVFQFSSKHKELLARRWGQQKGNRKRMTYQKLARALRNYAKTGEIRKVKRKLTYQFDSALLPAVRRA
# CRX, sequence (O43186 whole entry): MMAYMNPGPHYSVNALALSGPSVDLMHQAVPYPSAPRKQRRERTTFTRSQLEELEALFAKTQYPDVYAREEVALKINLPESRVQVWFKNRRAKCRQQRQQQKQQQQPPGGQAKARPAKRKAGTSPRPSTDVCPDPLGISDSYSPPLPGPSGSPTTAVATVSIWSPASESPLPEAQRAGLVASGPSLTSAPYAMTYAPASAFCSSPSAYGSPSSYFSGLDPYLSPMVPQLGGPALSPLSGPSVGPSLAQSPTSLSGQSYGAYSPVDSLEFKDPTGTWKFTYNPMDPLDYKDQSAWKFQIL
# ETV5, sequence (P41161 whole entry): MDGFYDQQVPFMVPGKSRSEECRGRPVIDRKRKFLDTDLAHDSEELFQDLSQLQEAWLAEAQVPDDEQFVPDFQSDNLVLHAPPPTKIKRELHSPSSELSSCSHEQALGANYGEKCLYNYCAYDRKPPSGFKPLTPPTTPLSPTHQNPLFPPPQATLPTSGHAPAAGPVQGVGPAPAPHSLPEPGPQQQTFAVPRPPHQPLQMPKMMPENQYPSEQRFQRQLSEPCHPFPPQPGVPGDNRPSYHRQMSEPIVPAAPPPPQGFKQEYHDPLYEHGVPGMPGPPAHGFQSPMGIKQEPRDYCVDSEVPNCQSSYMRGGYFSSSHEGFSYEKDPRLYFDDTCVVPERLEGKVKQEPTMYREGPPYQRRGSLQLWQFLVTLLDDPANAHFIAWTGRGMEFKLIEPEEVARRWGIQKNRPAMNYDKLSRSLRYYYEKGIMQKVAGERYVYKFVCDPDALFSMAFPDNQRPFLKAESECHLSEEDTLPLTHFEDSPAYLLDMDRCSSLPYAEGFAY
sequence,measurement,setting,value
ATACTT,binding signal,[1],"1.57 fold enrichment (6-mer frequency, TF over GST control)"
same,binding signal,[2],"1.6 fold enrichment (6-mer frequency, TF over GST control)"
same,binding signal,[3],"1.54 fold enrichment (6-mer frequency, TF over GST control)"
same,binding signal,[4],"1.68 fold enrichment (6-mer frequency, TF over GST control)"
same,binding signal,[5],"1.61 fold enrichment (6-mer frequency, TF over GST control)"
same,binding signal,[6],"1.71 fold enrichment (6-mer frequency, TF over GST control)"
same,binding signal,[7],"1.67 fold enrichment (6-mer frequency, TF over GST control)"
same,binding signal,[8],"1.48 fold enrichment (6-mer frequency, TF over GST control)"
same,binding signal,[9],"1.7 fold enrichment (6-mer frequency, TF over GST control)"
same,binding signal,[10],"1.6 fold enrichment (6-mer frequency, TF over GST control)"
same,binding signal,[11],"1.6 fold enrichment (6-mer frequency, TF over GST control)"
same,binding signal,[12],"1.34 fold enrichment (6-mer frequency, TF over GST control)"
same,binding signal,[13],"1.58 fold enrichment (6-mer frequency, TF over GST control)"
same,binding signal,[14],"1.55 fold enrichment (6-mer frequency, TF over GST control)"
same,binding signal,[15],"1.55 fold enrichment (6-mer frequency, TF over GST control)"
same,binding signal,[16],"1.53 fold enrichment (6-mer frequency, TF over GST control)"
same,binding signal,[17],"1.58 fold enrichment (6-mer frequency, TF over GST control)"
same,binding signal,[18],"1.71 fold enrichment (6-mer frequency, TF over GST control)"
same,binding signal,[19],"1.72 fold enrichment (6-mer frequency, TF over GST control)"
